According to ChEMBL document CHEMBL4888484, “Replenishing the malaria drug discovery pipeline: Screening and hit evaluation of the MMV Hit Generation Library 1 (HGL1) against asexual blood stage Plasmodium falciparum ,using a nano luciferase reporter read-out” (2022):
In all, about 4,800 compounds went through this assay and about 420 (8.8%) showed an effect of 50% or more. The sample holds strong results, similar compounds and a random draw of the others, so the mix is not that of the screen.

tested on: Plasmodium falciparum; test: Confirmatory screen in NF54 nanoGlo assay, in single point, at 2uM, 72h; assay type: functional, Erythrocyte; details: timepoint 72 hour

Compound	% Inhibition
CC1CC(C)(C)CCC1NC(=O)NC1CCN(C)C1=O (stereo not given)	-4%
CCN(C(C)=O)c1ccc(Cl)cc1F	-13%
O=C(Cc1ccc(N(Cc2cccc(F)c2)C(=O)c2cccc(F)c2)cc1)NCCN1CCCCC1	38%
COCCNc1nc(-c2ccccc2OC)c2c(N)n(-c3ccc(F)cc3)nc2n1	-6%
Cc1ccc(S(=O)(=O)Nc2ccc(Br)cc2C(=O)Nc2ccc(Oc3ccc(Br)c4ccccc34)c(Cl)c2)cc1	6%
c1cc(-c2nc3cc4ccccc4cc3[nH]2)nc(-c2nc3cc4ccccc4cc3[nH]2)c1	99%
CN(C(=O)Cn1cnc2nc(N3CCC(C(=O)NC4CC4)CC3)sc2c1=O)c1ccccc1	-14%
COc1ccc(-c2cc(C(=O)N[C@H]3CCN(c4ccc(=O)[nH]n4)C3)c(C)n2C)cc1	69%
Cn1nc(C(=O)Nc2nnc[nH]2)ccc1=O	4%
CCOC(=O)CCn1cc(F)c(=O)[nH]c1=O	77%
COc1cc(OC)cc(C(=O)Nc2ccc3nc(N4CCC(C)CC4)cc(C)c3c2)c1	47%
CN(C(=O)C(C)(C)Nc1ncc(C(F)(F)F)cc1Cl)c1ccc(Cl)cc1	35%
Nc1c(-c2ccccc2)nsc1C(=O)NCc1ccc(F)cc1	-2%
CCCCNC(=O)Nc1cccc(C#CCN)n1	-2%
Cc1ccc(NC(=O)c2cc3nccc(-c4ccc(F)cc4)n3n2)nc1	-7%
CC(CNc1ccccn1)N1CCOCC1C (stereo not given)	-5%
Cc1nnc2ccc(S(=O)(=O)N(Cc3ccccc3F)c3ccccc3)cn12	-16%
CCOC(=O)C(Nc1cccc(NC(C(=O)OCC)C(=O)OCC)c1)C(=O)OCC	-16%
O=C(Nc1ccc(-c2nc3cnccc3o2)c(Cl)c1)c1sc2ccccc2c1Cl	-5%
O=C(c1coc(-c2ccccc2)n1)N1CCc2cc(Br)ccc21	-4%
O=C(c1ccccc1)c1ccc(O)c(CN2CCCN(c3ccc(C(F)(F)F)cn3)CC2)c1O	79%
Cc1c(C(=O)NCCc2ccc(Cl)cc2)oc2ccc3c(c12)[C@@H](O)CC(C)(C)O3	4%
Fc1ccc(-c2csc(N3CCC[C@H](c4cn[nH]c4)C3)n2)cc1	-1%
Cc1nc2cc3c(cc2n1CC(=O)Nc1ccc(Cl)cc1)OCCCO3	-4%
CC1=NN(c2ccccc2)C(O)C1C(c1ccccc1O)C1C(C)=NN(c2ccccc2)C1O (stereo not given)	-7%

Compound	% Inhibition
COc1ncccc1C(=O)NC[C@H](C)S(N)(=O)=O	4%
CCOc1ccc(-n2c(CN3CCN(C(=O)c4ccco4)CC3)nc3ccccc3c2=O)cc1	3%
O=C(Nc1ccc(-n2cncn2)cn1)c1cscn1	-18%
CCC(=O)N1CCc2sc(C(=O)NC3CCN(Cc4ccccc4)CC3)cc2C1	-5%
Oc1ccc(C2=C(c3ccccc3)N=NCN2O)c(O)c1	-14%
O=C(Nc1ccc(N2CCn3c(nc4ccccc43)C2)cc1)c1ccc(F)cc1	9%
COc1ccc(-c2c(C(F)(F)F)n[nH]c2-c2ccc(OCc3ccccc3F)cc2O)cc1	90%
O=C([C@H]1CC(=O)N(c2ccc(F)c(Cl)c2)C1)N1CCN(C(c2ccccc2)c2ccccc2)CC1	-3%
C[C@H]1CCCN(c2nc(-c3ccccn3)nc3ccccc23)C1	97%
COc1ccc(S(=O)(=O)N(CC(=O)N2CCN(Cc3ccc4c(c3)OCO4)CC2)C2CCCCC2)cc1OC	-3%
O=C(NCCCN1CCOCC1)c1ccc(-c2cnc(NC3CCCCC3)nc2)cc1	-8%
COc1cc(C(c2c(C)n(C)n(-c3ccccc3)c2=O)c2c(C)n(C)n(-c3ccccc3)c2=O)c(Br)c(Br)c1OCc1ccccc1	7%
COc1cc(N2CCn3c(nc4cc(Cl)ccc43)C2)ccc1NC(=O)c1ccccc1OC	4%
COC(=O)Nc1nc(-c2ccccc2)c(-c2nc3ccccc3c(=O)n2-c2ccc(OC)cc2)s1	5%
COC(=O)c1c(NC(C)=O)c2cc(NC3CCOCC3)cnc2n1CCc1ccc(OC)cc1	70%
COC(=O)[C@]1(C)CN(C(=O)NCc2cc(C#N)ccc2F)C[C@H]1C	7%
Cc1cc2nc(C(=O)NC3CCN(Cc4ccccc4)CC3)c(=O)n(C)c2cc1C	-8%
CC(=O)c1cccc(NC(=O)[C@@]23CCC(=O)N2c2ccccc2C(=O)N3C)c1	76%
COc1ccc(C(=O)N2CC[C@H](c3nc(C4CCOCC4)no3)C2)cc1OC	2%
COc1ccc2[nH]c3c(c2c1)CCN(C(=O)c1ccc(C)c(C)c1)[C@@H]3c1ccccc1OC	84%
O=C(C[C@H]1CCCN1c1ccnc(C2CC2)n1)c1ccco1	3%
Cc1ccccc1S(=O)(=O)N1CCN(c2c(C)n(-c3ccccc3)c(=O)n(C)c2=O)CC1	1%
COc1ccc(N2CCN(c3nccn4nc(-c5cccs5)cc34)CC2)cc1	6%
COc1ccc([C@@H]2C=C(c3ccc(Cl)cc3)N=C3NC(NC(=O)c4ccccc4OC)=NN32)cc1	97%
C[C@H]1CCc2c(cnc3c(C(=O)NC4CC4)cnn23)C1	-8%

Compound	% Inhibition
Cc1cc([C@H](Nc2ccccn2)c2cccnc2)c(NC(=O)c2ccccc2)s1	2%
CC(C)c1ncsc1C(=O)NC(C)(C)C(=O)NCC1CCCC1	-13%
Cn1nc(C(=O)N2CCCCC[C@H]2C2CCCCC2)ccc1=O	-10%
OC(CC(Nc1ccc(Cl)cc1)c1ccccc1)c1ccccc1 (stereo not given)	-8%
COc1ccc(C2CC(c3ccccc3)N(C(C)=O)c3ncnn32)cc1 (stereo not given)	-9%
COc1ccc(-c2nnc(COc3ccc(-c4ccccc4)cc3)s2)cc1	-7%
COc1ccc(OC)c([C@H](C)NC(=O)N2CCS(=O)(=O)CC2)c1	-3%
COc1cc(C)c2[nH]c3c(c(=O)c2c1)CN(CC(=O)Nc1ccc(C)c(F)c1)CC3	0%
O=C(NCCN1CCCC1)c1ccc2nc(-c3ccc(Cl)cc3)cn2c1	18%
CNC[C@H]1CCCN1C(=O)c1ccc(-c2noc(C(F)(F)F)n2)cc1	29%
O=C(NC[C@H]1CCS(=O)(=O)C1)c1ccc2[nH]c3c(c2c1)CCCC3	-6%
COc1ccsc1S(=O)(=O)N1CCC(n2ccnc2)CC1	-3%
Cc1nc(Cc2nc(O)cs2)sc1C	-20%
Cc1oc(C(=O)N2CC3(CCCC3)c3ccccc32)cc1S(=O)(=O)N(C)C	4%
CCCc1ccc(Cl)c(S(=O)(=O)Nc2nnc(C3CC3)o2)c1	2%
COc1ccc(CCc2nnc3n2CCOC3)cc1	-4%
COc1cc(OC)c(S(=O)(=O)NC(C)C)cc1S(=O)(=O)NC(C)C	-4%
Cc1oc2ncn(CCN3CCCC3)c(=O)c2c1C(=O)Nc1ccc(C#N)cc1	34%
Cc1c(CCNC(=O)NCC2CC23CCc2ccccc23)cnn1C (stereo not given)	-4%
CC(C)c1nc(C2CN(C(=O)Nc3ccc(F)c(Cl)c3)C2)n(C)n1	4%
CN1CCC(Nc2ncnc3c2cnn3C)C1c1ccc(Cl)cc1 (stereo not given)	4%
CCN(CC)CCCNC(=O)c1ccc(-c2nc(CS(=O)(=O)c3ccccc3)c(C)o2)cc1	-10%
C[C@H]1CCCN(C(=O)CNC(=O)Cc2ccccc2)CC1	-9%
N#CCC(=O)Nc1nc(-c2ccc(Oc3ccccc3)cc2)cs1	-4%
Cc1cc(Cn2cc(C(c3ccccc3)c3ccccc3)nn2)no1	-3%

Compound	% Inhibition
CCNC(=O)NCCOC(=O)c1cccc(C)c1Cl	1%
Cc1nc2cc(F)ccc2cc1C(=O)N1CCN(S(=O)(=O)c2ccc(Br)cc2)CC1	0%
CC(C)(C)c1ccc(NC(=O)c2ccnnc2)c(O)c1	-8%
Cc1cccc(-n2c(-c3sc(Nc4ccccc4)nc3-c3ccccc3)nc3ccccc3c2=O)c1	6%
COc1cccc(C2C(NC(=O)c3ccoc3)CCN2C2CC2)c1 (stereo not given)	-10%
Cc1cccc(Cn2ccc(-c3cccc(OCc4ccc(Cl)cc4Cl)c3)n2)c1	-4%
CN(C(=O)c1ccc(OCC(F)(F)F)nc1)C1(C#N)CCC1	2%
Cc1cnc(C2CCC2)n1CCNS(=O)(=O)c1ccccc1	-4%
COc1ccccc1N1CCN(c2nc(Nc3ccc(F)cc3)c3nc[nH]c3n2)CC1	-18%
CCc1ccc(NC(=O)c2sc3nc(C)c(C(=O)Nc4ccc(C)cc4C)c(-c4ccccc4Cl)c3c2N)cc1	16%
O=C1NCCCOc2cccc(c2)[C@H]2c3ccc(cc3CCN2C(=O)CCN2CCOCC2)Oc2ccc(O)c1c2	59%
Cn1c2ccc(Br)cc2c2cc(NS(=O)(=O)c3ccccc3)ccc21	4%
CCn1c(=O)c(N2CCN(C(=O)Nc3cccc(C(F)(F)F)c3)CC2)nc2ccccc21	-2%
Cc1ccc(S(=O)(=O)Nc2c(S(=O)(=O)c3ccc(C)cc3)c3nc4ccccc4nc3n2C[C@H]2CCCO2)cc1	52%
O=C(Cn1cccn1)N1CC(c2nc(-c3ncccn3)no2)C1	5%
COc1ccc(-n2nc(C(=O)N3CCN(c4ccccc4)CC3)c(=O)cc2OC)cc1	-5%
COc1ccccc1[C@H]1CC(O)=Nc2c1ncn2-c1cc(F)ccc1F	-3%
COC(=O)c1ncn2c1C(=O)N(Cc1ccccc1OC)[C@](C)(C(=O)NC1CCCCC1)C2	0%
COC(=O)C1NS(=O)(=O)c2ccc(Cl)cc2C1(O)c1ccccc1F (stereo not given)	-5%
O=C(c1[nH]nc(C2CC2)c1Br)N1CCC12CCC2	-8%
CC(C)c1cc(=O)[nH]c(-n2nc(C3CC3)cc2NC(=O)c2ccc(F)cc2)n1	93%
CC1CCN(C(=O)Cc2csc(NC(=O)c3cccc(O)c3)n2)CC(C)C1 (stereo not given)	-10%
COc1ccc(S(=O)(=O)Nc2c(C)ccc3nsnc23)cc1OC	4%
O=C(Nc1ccc(OC(F)F)cc1)c1cc(C2CC2)nc2c1c(C1CC1)nn2-c1ccccc1	-7%
Cc1cccc(C(=O)Nc2ccc(N3CCCCCC3)cc2C(=O)O)c1	-10%
